The values below come from PubChem BioAssay (NCATS).

The subject of one assay is MKL-1. Description: qHTS assay to identify novel small-molecules to repurpose for Merkel cell carcinoma treatment (AID 1296009). Note: nearly all actives have a fitted effect of over 60% in size. Particulars: MCC and control cell lines, CellTiter-Glo viability, 72 h; series mostly up to 46 µM. The procedure, abridged:
(§1)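 Cell viability measured by CellTiter-Glo following 72 hr compound treatment at 37 degree celsius, with NPC and MIPE libraries tested in 8- and 11-point concentration series.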

The test system of the next assay is MKL-2. Described as above. Particulars: MCC and control cell lines, CellTiter-Glo viability, 72 h; series mostly up to 46 µM. The procedure, abridged: as §1
Another assay concerns UISO. The assay is described as above. Particulars: MCC and control cell lines, CellTiter-Glo viability, 72 h; series mostly up to 46 µM. The procedure, abridged:
as §1

In the next assay the test system is C33A. Description: Primary qHTS to identify gynecologic anti-cancer compounds using libraries of approved drugs and bioactive compounds (AID 1345084). Note: nearly all actives have a fitted effect of over 55% in size. Particulars: Gynecologic cancer cell panel viability, ATPlite luminescence, 48 h; series mostly up to 57.5 µM. The procedure, abridged: (§2)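 ATP-based viability (ATPlite), 1,000 cells/well, 16 h pre-incubation, 48 h compound at 37 C, 5% CO2, 15 min RT before read.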

Another assay relates to CAOV3. Described as above. Particulars: Gynecologic cancer cell panel viability, ATPlite luminescence, 48 h; series mostly up to 57.5 µM. The procedure, abridged: as §2
The next assay deals with CASKI. Described as above. Particulars: Gynecologic cancer cell panel viability, ATPlite luminescence, 48 h; series mostly up to 57.5 µM. Summed up: as §2
The subject of the next assay is Es-2. The assay is described as above. Particulars: Gynecologic cancer cell panel viability, ATPlite luminescence, 48 h; series mostly up to 57.5 µM. Summed up:
as §2

The next assay has as its system HeLa. The description is as above. Particulars: Gynecologic cancer cell panel viability, ATPlite luminescence, 48 h; series mostly up to 57.5 µM. The procedure, abridged: as §2
The test system of a further assay is Hek293T. The description is as above. Particulars: Gynecologic cancer cell panel viability, ATPlite luminescence, 48 h, control line for the selectivity index; series mostly up to 57.5 µM. Summed up:
as §2

The subject of a further assay is JEG-3. The description is as above. Particulars: Gynecologic cancer cell panel viability, ATPlite luminescence, 48 h; series mostly up to 57.5 µM. The procedure, abridged: as §2
A further assay relates to OV90. Described as above. Particulars: Gynecologic cancer cell panel viability, ATPlite luminescence, 48 h; series mostly up to 57.5 µM. The procedure, abridged:
as §2

The next assay relates to PA-1. The assay is described as above. Particulars: Gynecologic cancer cell panel viability, ATPlite luminescence, 48 h; series mostly up to 57.5 µM. Summed up: as §2
The next assay concerns SKOV3. Described as above. Particulars: Gynecologic cancer cell panel viability, ATPlite luminescence, 48 h; series mostly up to 57.5 µM. The procedure, abridged: as §2
In another assay the test system is Tov-21-G. The description is as above. Particulars: Gynecologic cancer cell panel viability, ATPlite luminescence, 48 h; series mostly up to 57.5 µM. The procedure, abridged:
as §2

The subject of a further assay is Tov112D. The description is as above. Particulars: Gynecologic cancer cell panel viability, ATPlite luminescence, 48 h; series mostly up to 57.5 µM. The procedure, abridged:
as §2

The test system of a further assay is WaGa. The assay can be described thus: qHTS assay to identify novel small-molecules to repurpose for Merkel cell carcinoma treatment (AID 1296009). Note: nearly all actives have a fitted effect of over 60% in size. Particulars: MCC and control cell lines, CellTiter-Glo viability, 72 h; series mostly up to 46 µM. Summed up:
as §1

The nature of assay [1]: qHTS assay to identify inhibitors of the type 1 interferon - major histocompatibility complex class I in skeletal muscle: Counter screen cell viability and HiBit confirmation (AID 1347412). For all read-outs here: nearly all actives have a fitted effect of over 60% in size. Particulars: iHSKM muscle cells + IFN-b, HiBiT or CellTiter-Glo, 24 h; for activity change, negative = inhibition: at 45.9 µM (top of the series). The procedure, abridged: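 After 24 h with human IFN-beta (4 ng/ml) and compound titrations (top 46 uM final, 1:3, 12 points), HLA-B HiBit myoblasts were lysed for either Nano-Glo HiBiT luminescence or CellTiter Glo viability on paired plates.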

The nature of assay [2]: Drug repurposing screens with cells derived from glioblastoma tumor samples (AID 1345199). Note: nearly all actives have a fitted effect of over 40% in size. Particulars: GBM patient neurospheres viability, ATP luminescence, 48 h. Summed up: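 Primary testing used CD133+ neurospheres from four GBM patients, seven concentrations, 48 h exposure and ATP-based viability; confirmation added three slower-growing patient lines.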

Inconclusive results are not listed. Unmarked numbers belong to inactive results. The source made the active and inactive calls. Calls come from the whole dose curve; as a rule, active = well fitted curve in the direction sought with a large enough effect; inconclusive = small, poorly fitted or top-dose-only effect, or another doubt; inactive = no such curve, though single readings can be large; an effect the other way counts as inactive or inconclusive.
% is set by controls: 0 for no effect and ±100 for the full control effect; potency is the fitted concentration of half-maximal effect.

In the case of `CS(=O)c1ccc(-c2nc(-c3ccc(F)cc3)c(-c3ccncc3)[nH]2)cc1` (configuration not stated), the Potency result in the assay on MKL-1, with MKL-2, in the assay on UISO, with C33A, in the assay with CAOV3 and in the assay on CASKI was “inactive” each time. Besides, the Potency result in the assay with Es-2, in the assay with HeLa, with Hek293T, in the assay on JEG-3, in the assay on OV90 and in the assay with PA-1 was “inactive” throughout. The Potency entry in the assay with SKOV3, in the assay with Tov-21-G and in the assay on Tov112D was “inactive” each time.
For the molecule `NC(=O)c1cnc(-c2ccc(C3(N)CCC3)cc2)c(-c2ccccc2)c1`, the Potency entry with MKL-1, in the assay with MKL-2, in the assay on UISO, with WaGa, with Es-2 and with HeLa was “inactive” each time. In addition, the Potency entry with Hek293T, in the assay on JEG-3 and in the assay on Tov112D was “inactive” in each case. In the assay with SKOV3, the Potency was 28.2 µM (active).
For `NS(=O)(=O)c1cccc2c1C(=O)c1cccc(O)c1C2=O`, the Potency was 0.132 µM (active) in the assay on MKL-1; 0.264 µM (active) in the assay on MKL-2; 0.662 µM (active) with UISO; 0.132 µM (active) in the assay with WaGa; 0.557 µM (active) in assay [1] (HiBiT); 0.496 µM (active) in [1] (Viability).
On to `CN1C[C@H]2c3ccccc3Oc3ccc(Cl)cc3[C@@H]2C1`, for which the Potency entry with MKL-1, with MKL-2, with UISO, with WaGa, with C33A and in the assay with CAOV3 was “inactive” each time. Also, the Potency entry in the assay with CASKI, with HeLa, with JEG-3, with PA-1, with Tov-21-G and with Tov112D was “inactive” in each case. The activity, negative = cell killing in assay [2] (at 45.9 µM (top of the series), tumour line B) was -17.5%. Also, the Potency in assay [2] (tumour line A) is 10 µM (active).
Take `COc1ccc(Cc2ccc(NC(N)=O)cc2)cc1-c1cccc(Cl)c1`: the Potency result in the assay with MKL-1, with MKL-2, with UISO, in the assay on WaGa, with C33A and with CASKI was “inactive” in each case. The Potency result in the assay on Es-2, with HeLa, in the assay with Hek293T, with JEG-3, in the assay with OV90 and with PA-1 was “inactive” throughout. Moreover, the Potency entry in the assay on SKOV3, in the assay with Tov-21-G and in the assay on Tov112D was “inactive” throughout.
For `COC[C@@H](c1ccc(C(F)(F)F)cc1)N1CCN(C2(C)CCN(C(=O)c3c(C)ncnc3C)CC2)C[C@H]1C`, the Potency result in the assay with MKL-1, in the assay with MKL-2, with UISO, with WaGa, in the assay on C33A and in the assay on CASKI was “inactive” throughout. Besides, the Potency result in the assay with Es-2, in the assay with HeLa, with Hek293T, in the assay on JEG-3, with OV90 and in the assay on PA-1 was “inactive” throughout. The Potency entry in the assay on Tov-21-G and in the assay on Tov112D was “inactive” each time.
Consider `CO[C@H]1C(=O)[C@]2(C)[C@@H](OC)C[C@H]3OC[C@@]3(OC(C)=O)[C@H]2[C@H](OC(=O)c2ccccc2)[C@]2(O)C[C@H](OC(=O)[C@H](O)[C@@H](NC(=O)OC(C)(C)C)c3ccccc3)C(C)=C1C2(C)C`, for which the Potency entry in the assay with MKL-1, with MKL-2, in the assay on UISO and with WaGa was “inactive” each time. Further, in assay [1] (Viability), the activity change, negative = inhibition was -18.6%.
Regarding `COc1cc(Nc2ncc(F)c(Nc3ccc4c(n3)NC(=O)C(C)(C)O4)n2)cc(OC)c1OC`, the Potency result in the assay with MKL-1, in the assay on MKL-2, in the assay on UISO, with WaGa, in the assay on C33A and in the assay on Es-2 was “inactive” in each case. The Potency result with Hek293T and in the assay on JEG-3 was “inactive” in each case. Besides, the Potency was 11.2 µM (active) with CASKI, 31.6 µM (active) in the assay on HeLa, 15.8 µM (active) in the assay on SKOV3 and 1.25 µM (active) in assay [1] (HiBiT). Moreover, the activity change, negative = inhibition in assay [1] (Viability) is -9.37%.
